Data on 61 compounds can be found in PubChem BioAssay (Tox21).

Experiment [1] deals with Acetylcholinesterase (Homo sapiens) (UniProt P22303). The experiment in a line: Acetylcholinesterase (AChE) small molecule antagonists: colormetric cell-based qHTS assay (AID 1347395). Also: nearly all actives have a fitted effect of over 30% in size. Also: potency is read from the fitted curve at half-maximal effect. The following applies: SH-SY5Y cells AChE activity, colorimetric (Ellman); series mostly up to 115 µM. Summed up: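 Cells (SH-SY5Y, 2,000 per well) are seeded and left overnight at 37 C. Compound is added for 30 min, then DTNB and acetylthiocholine for a further 90 min at 37 C before absorbance-based thiocholine detection.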

Experiment [2] has the same target. Briefly: Acetylcholinesterase (AChE) small molecule antagonists: fluorescence cell-based qHTS assay (AID 1347398). Also: nearly all actives have a fitted effect of over 50% in size. Also: potency is read from the fitted curve at half-maximal effect. The following applies: SH-SY5Y cells; Potency: AChE activity; outcome: AChE activity; series mostly up to 115 µM. A digest of the protocol:
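SH-SY5Y cells (2000/well), attached overnight, incubated with compound 30 min at 37 C. Acetylthiocholine plus Thiolite Green then added for 40 min at room temperature. Thiocholine fluorescence (Ex/Em 490/520 nm) reports cellular AChE activity.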
For orientation: Quantitative high-throughput screening tests each substance at several concentrations.

For experiment [3] the target is unchanged. Briefly: Acetylcholinesterase (AChE) small molecule antagonists: enzyme-based qHTS assay with human liver microsomes (AID 1347399). Also: nearly all actives have a fitted effect of over 60% in size. The following applies: Potency: qHTS inhibition; outcome: qHTS inhibition; series mostly up to 115 µM. Summed up: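 Recombinant human AChE (50 mU/mL in the enzyme mix) and human liver microsomes (0.25 mg/mL final) were preincubated with compound and NADPH (0.25 mg/mL final) for 30 min at 37 C. Acetylthiocholine/DTNB was then added; thiocholine was read colorimetrically after 10 min at room temperature.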

Structures are written as SMILES. Values joined by “and” are separate entries in the source; they are usually repeats but may differ in a detail not shown here. Equal entries are not always repeated. Records with an inconclusive call do not appear. A structure can be active in one record and inactive in another. Active and inactive are the calls of the source. Calls follow the shape of the full dose curve.
% is scaled to controls: 0 for no effect and ±100 for the full control effect.

Sequence of Acetylcholinesterase (Homo sapiens) (P22303 whole entry, looked up): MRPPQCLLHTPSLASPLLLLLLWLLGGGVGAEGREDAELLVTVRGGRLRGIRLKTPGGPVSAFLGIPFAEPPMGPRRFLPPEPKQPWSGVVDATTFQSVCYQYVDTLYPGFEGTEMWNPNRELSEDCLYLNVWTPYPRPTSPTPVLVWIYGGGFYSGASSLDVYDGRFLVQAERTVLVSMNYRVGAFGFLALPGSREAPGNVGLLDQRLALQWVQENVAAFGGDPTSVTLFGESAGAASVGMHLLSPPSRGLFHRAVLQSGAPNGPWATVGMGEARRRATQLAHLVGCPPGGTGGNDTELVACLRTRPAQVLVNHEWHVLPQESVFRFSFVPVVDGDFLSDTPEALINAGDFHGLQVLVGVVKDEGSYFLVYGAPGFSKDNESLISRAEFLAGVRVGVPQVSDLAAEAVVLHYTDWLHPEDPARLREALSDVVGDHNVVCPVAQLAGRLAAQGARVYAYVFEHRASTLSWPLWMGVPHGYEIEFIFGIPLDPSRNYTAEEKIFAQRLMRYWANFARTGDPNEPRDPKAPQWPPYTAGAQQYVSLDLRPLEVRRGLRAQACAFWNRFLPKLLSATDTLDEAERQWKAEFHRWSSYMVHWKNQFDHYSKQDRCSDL

Turning to `COc1cc(C(=S)N2CCOCC2)cc(OC)c1OC`, the Potency result in experiment [1], in experiment [2] and in experiment [3] was “inactive” each time.

Regarding `Cn1c(=O)c2[nH]c(Br)nc2n(C)c1=O`, the Potency entry in experiment [1], in experiment [2] and in experiment [3] was “inactive” in each case.

Turning to `CC(=O)CC(=O)Nc1ccc(S(=O)(=O)O)cc1`, the Potency entry in experiment [1], in experiment [2] and in experiment [3] was “inactive” throughout.

As for `Nc1cc(Cl)c(-c2cc(Cl)c(N)cc2Cl)cc1Cl`, the Potency entry in experiment [1], in experiment [2] and in experiment [3] was “inactive” throughout.

In the case of `C=C/C=C/C=C/CCCCC`, the activity, negative = inhibition in experiment [1] was 0.16% [at 23.6 µM] (inactive). For the same compound, the activity change, negative = inhibition in experiment [2] is -10.6% [at 23.8 µM] (inactive); in experiment [3], -1.78% [at 23.6 µM] (inactive).

`Cc1onc(-c2ccccc2Cl)c1C(=O)N[C@@H]1C(=O)N2[C@@H]1SC(C)(C)[C@@H]2C(=O)O`: the Potency entry in experiment [1] and in experiment [2] was “inactive” each time.

Consider `CC(C)N=C(N)/N=C(\N)Nc1ccc(Cl)cc1`, for which the Potency entry in experiment [1], in experiment [2] and in experiment [3] was “inactive” throughout.

`CC1(C)Cc2cccc(N)c2O1`: the Potency entry in experiment [1], in experiment [2] and in experiment [3] was “inactive” throughout.

For the compound `O=Cc1c2ccccc2c(Cl)c2ccccc12`, the Potency result in experiment [1], in experiment [2] and in experiment [3] was “inactive” in each case.

With `O[C@@H]1CO[C@H]2[C@@H]1OC[C@@H]2O`, the Potency result in experiment [1], in experiment [2] and in experiment [3] was “inactive” each time.

Turning to `CCCCCCCCCC/C=C/C#N`, the Potency entry in experiment [1], in experiment [2] and in experiment [3] was “inactive” in each case.

As to `CCCCC1(COC(=O)CCC(=O)O)C(=O)N(c2ccccc2)N(c2ccccc2)C1=O`, the Potency entry in experiment [1], in experiment [2] and in experiment [3] was “inactive” throughout.

`CC(C)(c1ccccc1)c1ccc(Nc2ccc(C(C)(C)c3ccccc3)cc2)cc1`: the Potency entry in experiment [1], in experiment [2] and in experiment [3] was “inactive” in each case.

Regarding `NC(=O)Cn1c(=O)cc(CCN2CCN(c3nccc4sccc34)CC2)c2ccc(F)cc21`, the Potency in experiment [1] and in experiment [2] was 35.6 µM (active) in each case. In addition, in experiment [3], the Potency entry was “inactive”.

Regarding `CC(C)OC(=O)C(O)(CC(=O)O)CC(=O)O`, the Potency result in experiment [1], in experiment [2] and in experiment [3] was “inactive” throughout.

In the case of `CCN(C(=O)c1cc(C)cc(OC[C@H](C)Nc2ccncc2)c1)C(C)C`, the Potency was 12.5 µM (active) in experiment [1] and 6.26 µM (active) in experiment [2].

Turning to `CCCCCCCCCCCCc1ccccc1O`, the Potency result in experiment [1], in experiment [2] and in experiment [3] was “inactive” throughout.

In the case of `O=C(NO)C1(NS(=O)(=O)c2ccc(Oc3ccc(F)cc3)cc2)CCOCC1`, the Potency entry in experiment [1], in experiment [2] and in experiment [3] was “inactive” each time.

With `c1ccc2c(c1)Cc1ccccc1-2`, the Potency result in experiment [1], in experiment [2] and in experiment [3] was “inactive” throughout.

As for `Cc1cc2c(OCC(CNC(C)(C)C)OC(=O)c3ccccc3)cccc2[nH]1` (configuration not stated), the Potency result in experiment [1], in experiment [2] and in experiment [3] was “inactive” each time.

For `CC(=O)[C@H]1CC[C@H]2[C@@H]3CCC4=CC(=O)CC[C@]4(C)[C@H]3CC[C@]12C`, the Potency in experiment [1] is 39.7 µM (active) and 35.6 µM (active); in experiment [2], 28.1 µM (active) and 31.7 µM (active). In addition, the Potency result in experiment [3] was “inactive”.

`CC(=O)Nc1ccc(/C=N/NC(N)=S)cc1`: the Potency entry in experiment [1], in experiment [2] and in experiment [3] was “inactive” in each case.

Take `CCCCCCCC/C=C\CCCCCCCC(N)=O`: the Potency entry in experiment [1], in experiment [2] and in experiment [3] was “inactive” in each case.

With `NC(=NCCCCCCN=C(N)/N=C(\N)Nc1ccc(Cl)cc1)/N=C(\N)Nc1ccc(Cl)cc1`, the Potency was 56.1 µM (active) and 62.9 µM (active) and inactive in experiment [1]; 11.1 µM (active) and 17.7 µM (active) and 16.2 µM (active) in experiment [2]. Besides, in experiment [3], the Potency result is “inactive”.

As for `CCCCCCCCCCCO`, the Potency entry in experiment [1], in experiment [2] and in experiment [3] was “inactive” throughout.

For `CC1(C)[C@@H]2CC[C@]3(C2)[C@@H]1C(=O)CCC3(C)C`, the Potency result in experiment [1], in experiment [2] and in experiment [3] was “inactive” each time.

With `C/C(=C(\CCO)SS/C(CCO)=C(\C)N(C=O)Cc1cnc(C)nc1N)N(C=O)Cc1cnc(C)nc1N`, the Potency result in experiment [1], in experiment [2] and in experiment [3] was “inactive” each time.

Take `C1CCN(CN2CCCCC2)CC1`: the Potency result in experiment [1], in experiment [2] and in experiment [3] was “inactive” each time.

Consider `C1CCCNCCC1`, for which the Potency entry in experiment [1], in experiment [2] and in experiment [3] was “inactive” in each case.

Consider `C1=CCCC1`, for which the Potency entry in experiment [1], in experiment [2] and in experiment [3] was “inactive” in each case.

With `CC1(C)C(=O)N(Cl)C(=O)N1Cl`, the Potency result in experiment [1], in experiment [2] and in experiment [3] was “inactive” throughout.

For the compound `CCCCCCC=O`, the Potency entry in experiment [1], in experiment [2] and in experiment [3] was “inactive” each time.

Regarding `CC[C@H](C)COC(=O)/C=C/c1ccc(N=Cc2ccc(OC)cc2)cc1`, the Potency entry in experiment [1], in experiment [2] and in experiment [3] was “inactive” in each case.

For the compound `CN1CCC(OC(c2ccccc2)c2ccccc2)CC1`, the Potency entry in experiment [1], in experiment [2] and in experiment [3] was “inactive” throughout.

Consider `O=C(O)CCNC(=O)c1ccccc1`, for which the Potency result in experiment [1], in experiment [2] and in experiment [3] was “inactive” throughout.

On to `CC(C)C(=O)OCCOc1ccccc1`, for which the Potency entry in experiment [1], in experiment [2] and in experiment [3] was “inactive” in each case.

As to `CCCCCC[C@@H](O)C/C=C\CCCCCCCC(=O)OC`, the Potency entry in experiment [1], in experiment [2] and in experiment [3] was “inactive” throughout.

As for `CC(=O)C1(C)CC2=C(CCCC2(C)C)CC1C` (configuration not stated), the Potency entry in experiment [1], in experiment [2] and in experiment [3] was “inactive” each time.

For `CC(C(=O)O)c1ccc2c(c1)CC(=O)c1ccccc1S2` (configuration not stated), the Potency result in experiment [1], in experiment [2] and in experiment [3] was “inactive” in each case.

Take `CCOC(=O)CC(O)(CC(=O)OCC)C(=O)OCC`: the Potency entry in experiment [1], in experiment [2] and in experiment [3] was “inactive” throughout.

Take `CCCCCCCCOC(=O)c1ccc(O)cc1`: the Potency result in experiment [1], in experiment [2] and in experiment [3] was “inactive” in each case.

In the case of `CC(=O)c1ccc([N+](=O)[O-])cc1`, the Potency result in experiment [1], in experiment [2] and in experiment [3] was “inactive” each time.

For `CC1=C(Br)C(=O)C(Br)=C/C1=C(/c1ccccc1S(=O)(=O)O)c1cc(Br)c(O)c(Br)c1C`, the Potency entry in experiment [1], in experiment [2] and in experiment [3] was “inactive” throughout.

As for `CC(C)(C)CC(C)(C)c1ccc(O)c(-n2nc3ccccc3n2)c1`, the Potency entry in experiment [1], in experiment [2] and in experiment [3] was “inactive” each time.

As for `c1ccc(-c2ccccn2)nc1`, the Potency result in experiment [1], in experiment [2] and in experiment [3] was “inactive” throughout.

Turning to `O=c1n(CC2CO2)c(=O)n(CC2CO2)c(=O)n1CC1CO1` (configuration not stated), the Potency entry in experiment [1], in experiment [2] and in experiment [3] was “inactive” in each case.

Turning to `COC(C)(C)OC`, the Potency entry in experiment [1], in experiment [2] and in experiment [3] was “inactive” throughout.

Consider `CCOc1cc(NC(C)=O)ccc1C(=O)OC`, for which the Potency result in experiment [1], in experiment [2] and in experiment [3] was “inactive” each time.

Take `O=C1NC(c2ccccc2)(c2ccccc2)C(=O)N1COP(=O)(O)O`: the Potency entry in experiment [1], in experiment [2] and in experiment [3] was “inactive” each time.

On to `C[C@]12C=CC(=O)C=C1[C@@H](F)C[C@@H]1[C@@H]2[C@@H](O)C[C@@]2(C)[C@H]1CC[C@]2(O)C(=O)CO`, for which the Potency result in experiment [1], in experiment [2] and in experiment [3] was “inactive” each time.

With `CCCOC(=O)c1cc(O)c(O)c(O)c1`, the Potency result in experiment [1], in experiment [2] and in experiment [3] was “inactive” each time.

Consider `CC1CCCC(=O)C1=O` (configuration not stated), for which the Potency result in experiment [1], in experiment [2] and in experiment [3] was “inactive” in each case.

In the case of `COc1cc(C(=S)N2CCOCC2)ccc1O`, the Potency result in experiment [1] and in experiment [3] was “inactive” in each case.

For the compound `CCC(C)(CCC(C)C)C(=O)[O-].CCC(C)(CCC(C)C)C(=O)[O-].[Zn+2]` (configuration not stated), the Potency result in experiment [1], in experiment [2] and in experiment [3] was “inactive” throughout.

`CCN(CC)c1ccc(C(=C2C=CC(=[N+](CC)CC)C=C2)c2ccc(S(=O)(=O)O)cc2S(=O)(=O)[O-])cc1`: the Potency result in experiment [1], in experiment [2] and in experiment [3] was “inactive” in each case.

On to `COc1ccc(OC)c(NC(=O)CC(C)=O)c1`, for which the Potency entry in experiment [1], in experiment [2] and in experiment [3] was “inactive” throughout.

Take `CC12CCC(CC1=O)C2(C)C` (configuration not stated): the Potency result in experiment [1] and in experiment [3] was “inactive” each time.

As for `Cc1cc(=O)[nH]c(C(C)C)n1`, the Potency result in experiment [1], in experiment [2] and in experiment [3] was “inactive” in each case.

For `Cc1cc2c(C(C)C)c(O)c(O)c(C=O)c2c(O)c1-c1c(C)cc2c(C(C)C)c(O)c(O)c(C=O)c2c1O`, the Potency result in experiment [1], in experiment [2] and in experiment [3] was “inactive” in each case.

On to `CC1=NN(c2ccc(C(=O)O)cc2)C(=O)C1`, for which the Potency entry in experiment [1], in experiment [2] and in experiment [3] was “inactive” each time.

`O=C1C=CC(=O)O1`: in experiment [1], the Potency entry is “inactive”.
